Results published in PubChem BioAssay AID602143 (Vanderbilt Specialized Chemistry Center, 2011).
Unmarked numbers belong to inactive results. No stated cut-off is given here; in the data, active means remaining activity below about 50%; inactive means the rest.

The compounds below were run against Phospholipase D2 (Homo sapiens) (UniProt O14939) (assay: cellular phospholipase D2 activity inhibition – cell-based, HEK293, single concentration (AID 602143;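 further: tested at 200 nM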)). Settings: HEK293 cellular PLD2 activity, percent of control; hits give low values.
Chain of Phospholipase D2 (Homo sapiens) (O14939 whole entry, looked up): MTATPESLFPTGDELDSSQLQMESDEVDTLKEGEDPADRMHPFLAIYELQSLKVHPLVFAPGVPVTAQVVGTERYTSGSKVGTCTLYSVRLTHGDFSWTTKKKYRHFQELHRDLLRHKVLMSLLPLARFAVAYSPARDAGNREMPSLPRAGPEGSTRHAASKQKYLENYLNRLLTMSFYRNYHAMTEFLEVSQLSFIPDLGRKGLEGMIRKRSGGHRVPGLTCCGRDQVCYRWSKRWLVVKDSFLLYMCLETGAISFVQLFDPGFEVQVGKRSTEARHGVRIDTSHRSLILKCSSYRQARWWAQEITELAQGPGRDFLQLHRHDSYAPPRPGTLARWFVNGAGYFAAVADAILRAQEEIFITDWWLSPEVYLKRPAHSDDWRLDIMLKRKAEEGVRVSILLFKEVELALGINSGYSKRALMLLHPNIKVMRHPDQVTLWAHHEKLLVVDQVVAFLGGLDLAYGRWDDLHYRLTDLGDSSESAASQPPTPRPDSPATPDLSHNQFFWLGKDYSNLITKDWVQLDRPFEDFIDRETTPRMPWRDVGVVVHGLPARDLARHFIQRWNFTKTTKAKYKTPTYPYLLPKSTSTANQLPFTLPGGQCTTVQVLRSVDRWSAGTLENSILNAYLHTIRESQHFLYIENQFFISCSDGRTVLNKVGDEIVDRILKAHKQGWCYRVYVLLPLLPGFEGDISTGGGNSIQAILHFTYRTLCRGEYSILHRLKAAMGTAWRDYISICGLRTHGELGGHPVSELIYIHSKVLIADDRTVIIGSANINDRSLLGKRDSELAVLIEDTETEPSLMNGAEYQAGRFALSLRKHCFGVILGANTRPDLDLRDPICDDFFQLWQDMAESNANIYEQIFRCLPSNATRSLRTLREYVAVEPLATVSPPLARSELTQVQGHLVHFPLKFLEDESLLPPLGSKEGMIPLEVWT
Chain of Phospholipase D2 (Homo sapiens) (O14939 whole entry, looked up): as above

Compound | remaining activity [%]
O=C(NCCN1CCN(c2ncccn2)CC1)c1ccc2ccccc2c1 | 90.4
O=C(NCCN1CCC2(CC1)CCN(c1ccccc1)C2=O)c1ccc2ccccc2c1 | 55
O=C(NCCN1CCC(n2nnc3ccccc32)CC1)c1cnc2ccccc2c1 | 77.7
Cc1ccc(C(=O)N[C@@H](C)CN2CCC(n3c(=O)[nH]c4ccc(F)cc43)CC2)cc1 | 64
O=C(NCCN1CCC(c2nc3ccccc3[nH]2)CC1)c1cnc2ccccc2c1 | 80.6
O=C1c2ccccc2C(=O)N1CCCNc1cccc(F)c1 | 119
CC(C)[C@@H](CN1CCC(n2c(=O)[nH]c3ccccc32)CC1)NC(=O)[C@@H]1C[C@H]1c1ccccc1 | 74
COc1cccc(N2CCN(CCNC(=O)c3ccc(F)cc3)CC2)c1 | 100
Cc1ccc(NC(=S)NCCN2CCC(n3c(=O)[nH]c4ccccc43)CC2)cc1 | 146
O=C(NCCN1CCN(c2ncccn2)CC1)c1ccc(F)cc1 | 92.2
C[C@@H](CN1CCC2(CC1)CN(S(C)(=O)=O)c1ccccc12)NC(=O)c1cnc2ccccc2c1 | 136
O=C(NCCN1CCN(c2ccccn2)CC1)c1ccc(F)cc1 | 101
CS(=O)(=O)N1CC2(CCN(CCNC(=O)c3ccc4ccccc4c3)CC2)c2ccccc21 | 84.2
C[C@@H](CN1CCC(n2c(=O)[nH]c3cc(-c4ccsc4)ccc32)CC1)NC(=O)[C@H]1C[C@@H]1c1ccccc1 | 81.2
